In PubChem BioAssay (NCI):
This is part of a sample that, as a whole, favours compounds with a hit. Of some 79,000 tested, about 15% had one in any assay. Values without a mark were called inactive. The source made the active and inactive calls. No stated cut-off is given here; in the data, active means growth inhibition above about 70%; inactive means the rest.

Experiments:
[1] = NCI Yeast Anticancer Drug Screen. Data for the rad50 strain (AID 155);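 further: 0% = growth of vehicle-only cultures of the same strain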; conditions: S. cerevisiae rad50 strain growth inhibition; at 50.0 µM; stronger effect = higher value
Method in brief: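 Growth of the mutant yeast was measured after compound exposure and referenced to vehicle-treated cultures.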

[2] = NCI Yeast Anticancer Drug Screen. Data for the mec2-1 strain (AID 157); conditions: S. cerevisiae mec2-1 strain, at 50.0 µM, stronger effect = higher value
Method in brief: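 Compounds were applied to mec2-1 yeast cells. Their growth was then compared with that of vehicle-treated cultures to give growth inhibition.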

[3] = NCI Yeast Anticancer Drug Screen. Data for the sgs1 mgt1 strain (AID 161);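 further: 0% = growth of cultures given vehicle only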; conditions: S. cerevisiae sgs1 mgt1 strain, at 50.0 µM, stronger effect = higher value
Method in brief: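 Percent growth inhibition was derived by comparing compound-exposed mutant yeast with vehicle-exposed cultures. The strain carries alterations in DNA damage repair.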

[4] = NCI Yeast Anticancer Drug Screen. Data for the cln2 rad14 strain (AID 165);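 further: 0% = growth equal to vehicle treated cultures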; conditions: S. cerevisiae cln2 rad14 strain, at 50.0 µM, stronger effect = higher value
Method in brief: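 Strain: cln2 rad14 yeast, altered in cell cycle control and DNA damage repair. Read-out: growth inhibition vs vehicle.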

[5] = NCI Yeast Anticancer Drug Screen. Data for the bub3 strain (AID 167); conditions: S. cerevisiae bub3 mutant strain, at 50.0 µM, stronger effect = higher value
Method in brief: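 Whole-cell yeast assay. The mutant strain was incubated with compounds, and growth inhibition was determined by comparison with vehicle-treated cells.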

[6] = NCI Yeast Anticancer Drug Screen. Data for the mlh1 rad18 strain (AID 175); conditions: S. cerevisiae mlh1 rad18 strain growth inhibition; at 50.0 µM; stronger effect = higher value
Method in brief: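 A repair-deficient yeast strain is exposed to test compound, and growth is scored relative to vehicle-treated controls.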

## N#CCCN(C1=NN(C(=O)CC(=O)Nc2ccccc2)C(c2ccccc2)C1)c1ccccc1Cl (stereo not drawn)
[1]
  growth inhibition: -5.05%
[2]
  growth inhibition: -3.9%
[3]
  growth inhibition: -36%
[4]
  growth inhibition: 27.9%
[5]
  growth inhibition: -1.15%
[6]
  growth inhibition: -9.2%

## CC(C)CSC(C)C
[1]
  growth inhibition: -3.6%
[2]
  growth inhibition: -43.4%
[3]
  growth inhibition: -27.6%
[4]
  growth inhibition: -5.25%
[5]
  growth inhibition: -6.9%
[6]
  growth inhibition: -11.1%

## C[C@]12C=CC(=O)C=C1[C@@H](F)C[C@H]1[C@@H]3CC[C@](O)(C(=O)CO)[C@@]3(C)C[C@H](O)[C@@]12F
[1]
  growth inhibition: -11.9%
[2]
  growth inhibition: -26.4%
[3]
  growth inhibition: 4.8%
[4]
  growth inhibition: 66.8%
[5]
  growth inhibition: 2.85%
[6]
  growth inhibition: -9.9%

## N#CC1CCN(Cc2ccccc2)C(C#N)C1 (stereo not drawn)
[1]
  growth inhibition: -9.05%
[2]
  growth inhibition: -2.65%
[3]
  growth inhibition: -16.8%
[4]
  growth inhibition: -4.8%
[5]
  growth inhibition: -14.2%
[6]
  growth inhibition: 3.25%

## O=C(O)C1CCCN1/N=C/c1cccc([N+](=O)[O-])c1 (stereo not drawn)
[1]
  growth inhibition: -11.1%
[2]
  growth inhibition: -1.3%
[3]
  growth inhibition: 9.1%
[4]
  growth inhibition: -5.4%
[5]
  growth inhibition: 24.6%
[6]
  growth inhibition: -11.3%

## CCN(CC)CCCC(C)Nc1c2ccc(Cl)cc2nc2c(Cl)cc(Cl)cc12 (stereo not drawn)
[1]
  growth inhibition: -8.55%
[2]
  growth inhibition: 4.75%
[3]
  growth inhibition: 2.5%
[4]
  growth inhibition: 23.6%
[5]
  growth inhibition: 28.3%
[6]
  growth inhibition: -8.85%

## Cc1cccc(C)c1Nc1ncnc2c1cnn2C
[1]
  growth inhibition: -11.6%
[2]
  growth inhibition: -12.5%
[3]
  growth inhibition: -1.2%
[4]
  growth inhibition: -6.55%
[5]
  growth inhibition: 9.95%
[6]
  growth inhibition: -13.9%

## O=C(Cc1nc2ccc(Cl)cc2[nH]c1=O)c1ccncc1
[1]
  growth inhibition: -2.8%
[2]
  growth inhibition: -11.6%
[3]
  growth inhibition: -3.55%
[4]
  growth inhibition: 8.1%
[5]
  growth inhibition: -24.1%
[6]
  growth inhibition: 20.8%

## CC(=O)NNc1nc(C)c(C(/C=C/c2ccc([N+](=O)[O-])cc2)=N/NC(N)=O)s1
[1]
  growth inhibition: 23.6%
[2]
  growth inhibition: -12.7%
[3]
  growth inhibition: 24.2%
[4]
  growth inhibition: 16.6%
[5]
  growth inhibition: 8.75%
[6]
  growth inhibition: 10.3%

## C[N+]1(C)C2CCC1CC(OC(=O)C(O)c1ccccc1)C2 (stereo not drawn)
[1]
  growth inhibition: -6.8%
[2]
  growth inhibition: -54.4%
[3]
  growth inhibition: -5.1%
[4]
  growth inhibition: -4.85%
[5]
  growth inhibition: -13.8%
[6]
  growth inhibition: -4.8%

## NC(CC(=O)OCc1ccccc1)C(=O)OCc1ccccc1 (stereo not drawn)
[1]
  growth inhibition: 9.1%
[2]
  growth inhibition: 9.3%
[3]
  growth inhibition: 16.1%
[4]
  growth inhibition: -5.9%
[5]
  growth inhibition: 3.55%
[6]
  growth inhibition: 4.15%

## Cc1ccc(C)c(NS(=O)(=O)c2ccc(Cl)c([N+](=O)[O-])c2)c1
[1]
  growth inhibition: 97.1% (active)
[2]
  growth inhibition: 98.2% (active)
[3]
  growth inhibition: 97.8% (active)
[4]
  growth inhibition: 96.8% (active)
[5]
  growth inhibition: 97.9% (active)
[6]
  growth inhibition: 98% (active)

## COc1cc2ccc3c4cc5c(cc4cnc3c2cc1OC)OCO5
[1]
  growth inhibition: -0.65%
[2]
  growth inhibition: -3.45%
[3]
  growth inhibition: -15.7%
[4]
  growth inhibition: -25.9%
[5]
  growth inhibition: -1.1%
[6]
  growth inhibition: -16.7%

## [Cl][Cu][Cl].c1ccc2c(c1)Sc1ccccc1[N+]2=c1ccc2nc3ccccc3sc-2c1
[1]
  growth inhibition: 26.1%
[2]
  growth inhibition: 45.8%
[3]
  growth inhibition: 29.8%
[4]
  growth inhibition: 2.7%
[5]
  growth inhibition: 29.9%
[6]
  growth inhibition: 35%

## c1cnn([B-]2(n3cccn3)n3ccc[n+]3[B-](n3cccn3)(n3cccn3)n3ccc[n+]32)c1
[1]
  growth inhibition: 0.85%
[2]
  growth inhibition: -11.6%
[3]
  growth inhibition: 9.2%
[4]
  growth inhibition: -8.85%
[5]
  growth inhibition: 14.1%
[6]
  growth inhibition: -4.05%

## O=C1c2ccccc2-c2cccc(I)c21
[1]
  growth inhibition: 15.6%
[2]
  growth inhibition: -8.7%
[3]
  growth inhibition: -5.55%
[4]
  growth inhibition: 6.95%
[5]
  growth inhibition: 0.1%
[6]
  growth inhibition: -7.4%

## O=C(O)C1=C/C(=C\C=[N+]2c3cc(O)c(OC4OC(CO)C(O)C(O)C4O)cc3CC2C(=O)[O-])CC(C(=O)O)N1 (stereo not drawn)
[1]
  growth inhibition: -10.4%
[2]
  growth inhibition: -3.75%
[3]
  growth inhibition: 12.2%
[4]
  growth inhibition: -26.1%
[5]
  growth inhibition: 5.8%
[6]
  growth inhibition: 6%

## O=[N+]([O-])c1ccc(N/N=C\C2CC=C3c4ccccc4CCC3C2/C=N\Nc2ccc([N+](=O)[O-])cc2[N+](=O)[O-])c([N+](=O)[O-])c1 (stereo not drawn)
[1]
  growth inhibition: 0.75%
[2]
  growth inhibition: 3.1%
[3]
  growth inhibition: -15.1%
[4]
  growth inhibition: -9.7%
[5]
  growth inhibition: -3.3%
[6]
  growth inhibition: -5.85%

## CCCC(=O)Nc1cn(COC)c(C(=O)N2C[C@@H]3C[C@]34C2=CC(=O)c2[nH]cc(C)c24)n1
[1]
  growth inhibition: 28.2%
[2]
  growth inhibition: 20.4%
[3]
  growth inhibition: 34.4%
[4]
  growth inhibition: 14.2%
[5]
  growth inhibition: 26.2%
[6]
  growth inhibition: 50.8%

## O.O.[Cu+2].[Cu+2].[NH-]CCC(=O)[N-]C(Cc1cnc[nH]1)C(=O)O.[NH-]CCC(=O)[N-]C(Cc1cnc[nH]1)C(=O)O (stereo not drawn)
[1]
  growth inhibition: -26.1%
[2]
  growth inhibition: 5.8%
[3]
  growth inhibition: 0.95%
[4]
  growth inhibition: 31.8%
[5]
  growth inhibition: 6.35%
[6]
  growth inhibition: 11.8%

## Nc1ccccc1CN1C(=O)CCC1=O
[1]
  growth inhibition: 0.25%
[2]
  growth inhibition: -6.8%
[3]
  growth inhibition: -12.4%
[4]
  growth inhibition: -14.9%
[5]
  growth inhibition: -10.1%
[6]
  growth inhibition: -14.2%

## c1ccc(-c2nnn(CCN3CCCCC3)n2)cc1
[1]
  growth inhibition: 33.1%
[2]
  growth inhibition: 20.9%
[3]
  growth inhibition: -3.9%
[4]
  growth inhibition: 12.1%
[5]
  growth inhibition: 34%
[6]
  growth inhibition: 23.5%

## O=C(Nc1ccc2ccccc2c1)c1ccc(Cl)cc1Cl
[1]
  growth inhibition: -12.1%
[2]
  growth inhibition: 14.2%
[3]
  growth inhibition: -0.7%
[4]
  growth inhibition: -2.85%
[5]
  growth inhibition: 2.45%
[6]
  growth inhibition: -14.8%

## CCCCCCCCCc1cc(-c2ccc(C=O)s2)sc1-c1ccc(C=O)s1
[1]
  growth inhibition: 8.8%
[2]
  growth inhibition: -4.5%
[3]
  growth inhibition: -8.8%
[4]
  growth inhibition: -3.6%
[5]
  growth inhibition: -12.9%
[6]
  growth inhibition: 0.4%

## CCCC(/C(C)=N/NC(N)=O)C1CCCCC1 (stereo not drawn)
[1]
  growth inhibition: 14.2%
[2]
  growth inhibition: 7.45%
[3]
  growth inhibition: -2.6%
[4]
  growth inhibition: 1%
[5]
  growth inhibition: -5.1%
[6]
  growth inhibition: 2%

## CCOC(=O)C1CC(=O)C2/C(=C(\O)c3ccccc3)C=C([N+](=O)[O-])C1C2[N+](=O)[O-] (stereo not drawn)
[1]
  growth inhibition: 3%
[2]
  growth inhibition: 3.65%
[3]
  growth inhibition: -13.6%
[4]
  growth inhibition: -1.25%
[5]
  growth inhibition: 3.6%
[6]
  growth inhibition: -1.2%

## CC(C)(C)OC1COCCO1 (stereo not drawn)
[1]
  growth inhibition: 12.1%
[2]
  growth inhibition: -5.35%
[3]
  growth inhibition: 8.35%
[4]
  growth inhibition: 1.3%
[5]
  growth inhibition: 8%
[6]
  growth inhibition: 13.8%

## COc1cc(C)c(N)cc1N
[1]
  growth inhibition: -2.7%
[2]
  growth inhibition: -16.9%
[3]
  growth inhibition: 11.3%
[4]
  growth inhibition: -14%
[5]
  growth inhibition: -1%
[6]
  growth inhibition: 15.7%

## CC(C)(C)C(=O)C(C(c1ccccc1)N1CCOCC1)N1CCOCC1 (stereo not drawn)
[1]
  growth inhibition: 21.7%
[2]
  growth inhibition: -5.8%
[3]
  growth inhibition: -33.6%
[4]
  growth inhibition: -17%
[5]
  growth inhibition: 5.7%
[6]
  growth inhibition: -10.6%

## C[C@H]1C(=O)OCN1S(=O)(=O)C(C)(C)C
[1]
  growth inhibition: -0.05%
[2]
  growth inhibition: 25%
[3]
  growth inhibition: 16.1%
[4]
  growth inhibition: -1.8%
[5]
  growth inhibition: 16.1%
[6]
  growth inhibition: -2.95%

## C=CCOCOC(C)C(=O)OCC (stereo not drawn)
[1]
  growth inhibition: -10.5%
[2]
  growth inhibition: 6.6%
[3]
  growth inhibition: -8.35%
[4]
  growth inhibition: -26.7%
[5]
  growth inhibition: -9.2%
[6]
  growth inhibition: 6.45%

## CC(=O)Nc1cc2c(cc1Cl)-c1cc(Cl)c(Cl)cc1C2=O
[1]
  growth inhibition: -18.1%
[2]
  growth inhibition: -2.55%
[3]
  growth inhibition: -9.85%
[4]
  growth inhibition: -25.1%
[5]
  growth inhibition: -20.7%
[6]
  growth inhibition: -17.5%

## CCC(=O)c1cc2c(cc1O)CC(C(=O)CC)c1ccccc1-2 (stereo not drawn)
[1]
  growth inhibition: 13.3%
[2]
  growth inhibition: 6.55%
[3]
  growth inhibition: 17%
[4]
  growth inhibition: -2.55%
[5]
  growth inhibition: 11.2%
[6]
  growth inhibition: 12.4%

## COc1nc2cc(C)c(C)cc2n1C1OC(CO)C(O)C1O (stereo not drawn)
[1]
  growth inhibition: -12.6%
[2]
  growth inhibition: 16.4%
[3]
  growth inhibition: 6.95%
[4]
  growth inhibition: -8.3%
[5]
  growth inhibition: -0.9%
[6]
  growth inhibition: -7%

## CC(C)=C/C(C)=N/NC(N)=O
[1]
  growth inhibition: 7.9%
[2]
  growth inhibition: -4.55%
[3]
  growth inhibition: -24.3%
[4]
  growth inhibition: -19.1%
[5]
  growth inhibition: -19.8%
[6]
  growth inhibition: -32.2%

## CCCCCCCCCCCCCC1CCC(CC)N1 (stereo not drawn)
[1]
  growth inhibition: 92% (active)
[2]
  growth inhibition: 93.7% (active)
[3]
  growth inhibition: 92.2% (active)
[4]
  growth inhibition: 91.6% (active)
[5]
  growth inhibition: 91.8% (active)
[6]
  growth inhibition: 91.8% (active)

## Cc1cc(C)nc(NS(=O)(=O)c2ccc(Nc3c4ccc(Cl)cc4nc4c(C(=O)NCCN(C)C)cccc34)cc2)n1
[1]
  growth inhibition: 0%
[2]
  growth inhibition: 13.8%
[3]
  growth inhibition: -5.05%
[4]
  growth inhibition: 1.4%
[5]
  growth inhibition: 30.8%
[6]
  growth inhibition: 6.95%

## COc1ccc(/C=C2/CSCC3=C2NC(=S)NC3c2ccc(OC)c(OC)c2OC)c(OC)c1OC (stereo not drawn)
[1]
  growth inhibition: 12.8%
[2]
  growth inhibition: 13.9%
[3]
  growth inhibition: 37%
[4]
  growth inhibition: 34.6%
[5]
  growth inhibition: 48.4%
[6]
  growth inhibition: 10.9%
